Results: the supplement of paper PMC10981050
“And” between values parts separate entries of the source, which are not always exact repeats. Equal entries are not always repeated. Structures can show the parent of a compound that is named as a salt.

Legend:
Assay in all cases: cell viability relative to vehicle control; higher = less cytotoxic
Details in all cases: 10 µM
K562 = test system: K562
Summary of the method: (§1)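 Four leukaemia lines, as CRISPR-edited mutant clones and isogenic wild-type clones, were tested against Selleck bioactive, kinase and epigenetic probe libraries after removal of identity-inconsistent compounds. Cells were exposed to a single 10 µM dose for 48 h, and CellTiter-Glo luminescence was then read. Viability was calculated relative to the on-plate vehicle control.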

MARIMO = test system: MARIMO
Summary of the method: as §1

MOLM14 = test system: MOLM14
Summary of the method: as §1

OCI-AML2 = test system: OCI-AML2
Summary of the method: as §1

| Compound | cell viability (K562; SRSF2 genotype: SRSF2 P95H/wt) | cell viability (K562; SRSF2 genotype: SRSF2 wt/wt) | cell viability (MARIMO; SRSF2 genotype: SRSF2 P95H/wt) | cell viability (MARIMO; SRSF2 genotype: SRSF2 wt/wt) | cell viability (MOLM14; SRSF2 genotype: SRSF2 P95H/wt) | cell viability (MOLM14; SRSF2 genotype: SRSF2 wt/wt) | cell viability (OCI-AML2; SRSF2 genotype: P95H/wt) | cell viability (OCI-AML2; SRSF2 genotype: wt/wt) |
| --- | --- | --- | --- | --- | --- | --- | --- | --- |
| CCCCCOc1ccccc1/C(=C\SC)n1ccnc1 [Neticonazole Hydrochloride] | 66.4% and 59.1% | 68.9% | 45.7% | 39% | 59.7% | 54.8% | 25.7% | 26% |
| C[C@@H]1O[C@@H](OC[C@H]2O[C@@H](Oc3cc(O)c4c(=O)cc(-c5ccc(O)cc5)oc4c3)[C@H](O[C@@H]3O[C@@H](C)[C@H](O)[C@@H](O)[C@H]3O)[C@@H](O)[C@@H]2O)[C@H](O)[C@H](O)[C@H]1O [ligustroflavone] | 103% | 106% | 97.1% | 105% | 90.7% | 103% | 107% | 108% |
| COCCOc1ccc2c(c1)ncn2-c1ccc2cccc(N3CCC(N)CC3)c2n1 | 72.2% and 70.2% | 63.5% | 2.19% | 1.07% | 0.96% | -0.03% | 0.57% | 3.99% |
| Oc1ccc(/C=C/c2cc(O)cc(O)c2)cc1 [Resveratrol] | 83.1% and 92.7% | 91.6% | 70.1% | 79.6% | 73.4% | 80% | 67.2% | 72.8% |
| CC(C)(Sc1cc(C(C)(C)C)c(O)c(C(C)(C)C)c1)Sc1cc(C(C)(C)C)c(O)c(C(C)(C)C)c1 [Probucol] | 98.5% and 99.2% | 102% | 99.7% | 105% | 102% | 105% | 105% | 103% |
| CC1=CC(=O)[C@@H]2C[C@H]1C2(C)C [(-)-Verbenone] | 105% and 102% | 96.3% | 92.5% | 98.8% | 90.8% | 95.7% | 87.2% | 96.3% |
| CCN(CC)CCCC[C@H](NC(=O)[C@H](CC(C)C)NC(=O)[C@H](C)NC(=O)[C@H](Cc1ccccc1)NC(=O)c1ccc(C(C)(C)C)cc1)C(=O)N[C@@H](CO)C(=O)OC | 88.1% and 85% | 84.6% | 86.1% | 99% | 83.2% | 92% | 90.4% | 113% |
| COc1nc(N)nc2c1ncn2[C@@H]1O[C@H](CO)[C@@H](O)[C@@H]1O [Nelarabine (Arranon)] | 98.2% and 96.9% | 99.6% | 95.5% | 91.2% | 90.7% | 93.5% | 94.7% | 94.5% |
| CC(C)(C)NC(=O)c1cncn1C1CCN(c2ccc(-c3nnc(C(F)(F)F)o3)cn2)CC1 | 69% and 57.2% | 63.8% | 53.1% | 64.5% | 56.7% | 45.7% | 8.34% | 20.6% |
| N#C/C(=C1/SC[C@@H](c2ccc(Cl)cc2Cl)S1)n1ccnc1 [Luliconazole] | 85.6% and 83.3% | 82.6% | 78.9% | 100% | 88.7% | 89.5% | 62.5% | 83.5% |
| CC(C)[C@H](NC(=O)OCc1ccccc1)C(=O)N[C@@H](C)C(=O)N[C@@H](CC(=O)O)C(=O)CF | 109% and 102% | 106% | 99.8% | 102% | 104% | 104% | 102% | 97.4% |
| OCc1cc(C(O)CNCCCCCCOCCCCc2ccccc2)ccc1O (stereo not given) [Salmeterol] | 77.8% and 87.8% | 88.4% | 67.7% | 68.6% | 62.8% | 74.9% | 55.2% | 60.2% |
| OCCN1C[C@H](O)[C@@H](O)[C@H](O)[C@H]1CO [Miglitol (Glyset)] | 98.3% and 109% | 101% | 106% | 102% | 106% | 106% | 107% | 94.9% |
| CC(COc1ccccc1)N(CCCl)Cc1ccccc1 (stereo not given) [Phenoxybenzamine HCl] | 66.1% and 73.8% | 63.2% | 67.3% | 72.5% | 57.5% | 62.7% | 54.4% | 62.1% |
| O=c1[nH]cnc2c1ncn2[C@H]1C[C@H](O)[C@@H](CO)O1 [2'-Deoxyinosine] | 120% and 113% | 116% | 104% | 107% | 105% | 118% | 103% | 111% |
| COc1ccc(Oc2cc(C)c(-c3csc(NC(=O)c4ccncc4)n3)c(C)c2)cc1 | 43.7% and 37.3% | 36.9% | 37.8% | 37.6% | 42.4% | 25.9% | 47.8% | 32.2% |
| S=c1nc[nH]c2nc[nH]c12 [6-Mercaptopurine (6-MP) Monohydrate] | 70.9% and 60.5% | 39.7% | 104% | 96.8% | 87.4% | 71.8% | 103% | 94.1% |
| C[C@]12C[C@@H](O)[C@@H]3C[C@@]1(O[C@@H]1O[C@H](CO)[C@@H](O)[C@H](O)[C@H]1O)[C@@]3(COC(=O)c1ccccc1)C(=O)O2 [Albiflorin] | 103% and 108% | 107% | 96.9% | 94.5% | 104% | 98.4% | 98.3% | 92.9% |
| COC(=O)N[C@H](C(=O)N1CCC[C@H]1C(=O)Nc1ccc([C@@H]2CC[C@@H](c3ccc(NC(=O)[C@@H]4CCCN4C(=O)[C@@H](NC(=O)OC)C(C)C)cc3)N2c2ccc(C(C)(C)C)cc2)cc1)C(C)C [Ombitasvir(ABT-267)] | 83.3% and 81.3% | 91% | 89.8% | 96.3% | 91.9% | 92.5% | 112% | 99.6% |
| O=c1c(-c2ccc(O)cc2)coc2c([C@@H]3O[C@H](CO)[C@@H](O)[C@H](O)[C@H]3O)c(O)ccc12 [Puerarin (Kakonein)] | 109% and 101% | 97.2% | 98.6% | 101% | 102% | 102% | 96.4% | 102% |
